Sampled rows, rich in hits. Any-hit rate of the full collection: about 3.7%.
Wnt act = Wnt/beta-catenin pathway activation; Wnt/beta-catenin reporter cell assay, activator, plate reader; activation, % at 9.35 µM; hit rate 1.2% among 300,000; AID 743398; in the data active means activation above about 30%, passing the limit was not always enough; inconclusive means no clear call, values can overlap the other calls
AF4-AF9 inh = inhibitors of human MLL-AF4/AF9 interaction. hit rate 0.47% among 350,000. P42568. AlphaScreen, biotin-AF4 peptide binding to FLAG-AF9. AID 651704. inhibition, % at 10 µM;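 active means every replicate reaching a set inhibition limit, whatever the replicate mean, cut at about 25% in these data; inconclusive means mean inhibition reaches that limit but some replicates miss it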
Target sequence (P42568 whole entry, looked up): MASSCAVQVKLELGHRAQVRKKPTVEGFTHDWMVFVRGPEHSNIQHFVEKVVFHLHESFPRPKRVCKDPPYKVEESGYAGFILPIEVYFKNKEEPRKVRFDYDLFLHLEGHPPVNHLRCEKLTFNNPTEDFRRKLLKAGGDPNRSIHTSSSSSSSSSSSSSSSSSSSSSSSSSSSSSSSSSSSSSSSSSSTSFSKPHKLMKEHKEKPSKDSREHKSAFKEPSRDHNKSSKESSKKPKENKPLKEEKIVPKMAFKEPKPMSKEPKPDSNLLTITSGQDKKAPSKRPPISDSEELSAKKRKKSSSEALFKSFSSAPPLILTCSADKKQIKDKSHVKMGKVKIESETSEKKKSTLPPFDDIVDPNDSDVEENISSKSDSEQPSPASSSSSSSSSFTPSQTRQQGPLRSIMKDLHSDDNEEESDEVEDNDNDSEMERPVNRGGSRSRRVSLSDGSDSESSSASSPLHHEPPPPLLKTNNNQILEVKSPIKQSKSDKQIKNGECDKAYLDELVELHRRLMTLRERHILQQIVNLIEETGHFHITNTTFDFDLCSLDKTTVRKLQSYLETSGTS
Ecoli rRNA inh = inhibits bacterial ribosomal RNA function over humanized ribosomes; E. coli WT GFP vs humanized-ribosome RFP mutants, fluorescence, 24 h; hits give low values; DMSO median 0, no signal -100; GFP signal change (wild-type ribosome), % (no concentration beside the values); hit rate 1.6% among 350,000;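 active means significant combined selectivity score with lowered wild-type GFP, culture density cut under 30%, mutant RFP and density less affected; inactive means any of these conditions unmet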
esBAF inh = SWI/SNF esBAF complex inhibition. reporter increase, % at 12.5 µM. mouse ES cells, Bmi1-luciferase knock-in reporter, 24 h; 100% = twice the neutral-well signal. AID 602393. hit rate 2% among 350,000; in the data active means activation above about 40%; inconclusive means no clear call, values can overlap the other calls;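 further: a rise in the Bmi1 reporter signal indicates esBAF inhibition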
MITF TRPM1 HTS = increases MITF-driven TRPM1 promoter luciferase signal | hit rate 0.75% among 300,000 | activation, % at 12.5 µM | SK-MEL-5 TRPM1-promoter luciferase, 24 h; % of positive control, neutral wells = 0 | AID 588334;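 active means mean activation of at least 80% with every replicate also reaching 80%; inconclusive means mean reaches 80% but some replicate falls short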
A number is an active result; i = inactive; ? = inconclusive; nt = no result shown.

SMILES	Wnt act	AF4-AF9 inh	Ecoli rRNA inh	esBAF inh	MITF TRPM1 HTS
CCN(Cc1ccccc1)C(=S)NC(=O)c1ccccc1Br	i	i	i	i	i
Nc1[nH]c(C(=O)c2ccccc2)c(-c2ccccc2Br)c1C(=O)c1ccccc1	i	i	-41	nt	nt
Brc1cccc(-c2nc3ccc(Br)cn3c2Cc2ccsc2)c1	i	i	i	63	nt
c1csc(-c2nnsc2-c2nc3ccccc3[nH]2)c1	i	nt	nt	40	i
O=C(c1ccc(Cl)cc1)c1cnc(Nc2ccccc2Cl)s1	nt	nt	nt	57	99
CC(=O)c1ccc(/C=C/c2nc3ccccc3n2C)o1	35	i	nt	nt	nt
O=C1CC(c2ccc3c(c2)OCCO3)Oc2ccc([N+](=O)[O-])cc21 (stereo not drawn)	i	i	i	i	i
N#C/C(=C\c1ccccc1)C(=O)Nc1ccccn1	i	i	i	i	i
COC(=O)C1=C(C)NC(C)=C(C(=O)OC)C1C(=O)OCc1nnc(-c2ccccc2)o1	i	i	i	nt	i
COc1ccc(/C(N)=N/OC(=O)CSc2ccccc2)cc1OC	45	nt	nt	?	i
O=C(NC(=S)Nc1ccccc1)C1CCCCC1	i	i	i	41.1	i
CO[C@H](CN(C)Cc1cc(F)ccc1F)[C@@H](C)CN([C@H](C)CO)S(=O)(=O)c1ccc(F)cc1	nt	i	i	i	nt
O=C(Nc1ccc(N2CCCCC2)cc1)c1cncc(Br)c1	39	nt	nt	i	128
COCC#Cc1cnc2c(c1)C(=O)N([C@@H](C)CO)C[C@@H](C)[C@H](CN(C)C(=O)Nc1ccccc1F)O2	nt	i	i	i	nt
COc1cc(N=CC2=C(O)c3ccccc3C2=O)cc(OC)c1	i	i	i	43	i
O=c1cc(NC2CCCCCC2)[nH]c(=O)[nH]1	i	nt	nt	i	i
Oc1ccc(-c2cccc(-c3ccc(O)cc3)n2)cc1	i	nt	nt	47.6	nt
CCOc1cc(C2Nc3ccccc3C(=O)N2c2ccccc2)ccc1O (stereo not drawn)	i	i	i	45	i
CN(C)c1ccc(/C=N/OC(=O)Nc2ccccc2)cc1	52	i	i	i	i
N#Cc1c(SCc2ccc(Cl)cc2)sc(C(=O)c2ccccc2)c1N	nt	nt	nt	i	i
O=C(Nc1cccnc1)c1cc(-c2ccc(Br)cc2)on1	50	i	i	i	nt
CCc1ccc(OCC(=O)Nc2ccc(-c3nc4ccccc4o3)c(O)c2)cc1	nt	nt	nt	nt	i
Cc1ccc(C(=O)Nc2ccc(N3CCCC3)cc2)cc1	i	i	i	44	i
O=S(=O)(Cc1ccccc1Cl)N1CCN(Cc2ccc3c(c2)OCO3)CC1	nt	nt	nt	i	i
C=CCNC(=O)C1CC(=O)N(c2ccc(OCC(=O)Nc3ccc(C)cc3)cc2)C1 (stereo not drawn)	nt	nt	nt	i	i
SMILES	Wnt act	AF4-AF9 inh	Ecoli rRNA inh	esBAF inh	MITF TRPM1 HTS
Cc1cc(C)nc(SCC(=O)N/N=C\C(Br)=C\c2ccccc2)n1	i	i	i	nt	i
CN(C)c1ccc(C(CNC(=O)COc2ccc(Cl)cc2)N2CCCC2)cc1 (stereo not drawn)	i	25.8	i	i	i
Cc1nnc(NC(=O)CSc2nnc(CC(=O)Nc3ccccc3Cl)n2C)s1	i	i	i	i	i
O=C(Nc1ccc2ccccc2n1)C1CCCCC1	48	nt	i	i	nt
O=C1C=C(c2ccc3[nH]ccc3c2)CCC1	46	i	i	88	?
CN(C)C(=O)CSc1nnc(CCNC(=O)OC(C)(C)C)o1	nt	nt	nt	nt	i
CCN1C(=O)/C(=C2/C=Cc3ccccc3N2C)OC1=S	nt	nt	nt	i	101.0
CCc1nc2ccc(C(=O)N(CC)CCN(C)C)cn2c1N(C)C(=O)C1CCCCC1	i	i	i	i	nt
C[C@@H](NC(=O)[C@H]1[C@H](CO)[C@H]2Cn3c(ccc(-c4ccncc4)c3=O)[C@H]2N1C)c1ccccc1	nt	i	i	i	nt
CN(C)C(=O)C[C@@H]1CC[C@H]2[C@H](COc3ccc(NS(=O)(=O)c4cccc(F)c4)cc3C(=O)N2C)O1	nt	i	i	i	nt
NS(=O)(=O)c1ccc(CNC(=O)c2ccc(S(=O)(=O)C(F)F)cc2)cc1	36.1	i	i	i	i
O=C(NCc1nc2ccccc2[nH]1)c1ccc(S(=O)(=O)N2CCOCC2)cc1	i	nt	nt	i	i
Cc1csc(CN(C)C(=O)C2CCC(=O)N(CCN(C)C)C2)n1 (stereo not drawn)	i	i	i	i	i
COc1ccc(NC(=O)CN(C)C(=O)CSc2ccc3c(c2)OCCO3)cc1	i	i	i	i	i
COc1ccc(OCC(=O)Nc2cccc(-c3nc4ccccc4o3)c2)cc1	nt	nt	nt	51.4	nt
O=S(=O)(/N=C(/Nc1nc2ccccc2s1)c1ccccc1)c1ccc(F)cc1	i	i	i	50.2	i
Cc1cnc(C(=O)Nc2ccc(N3CCCCC3)cc2)cn1	i	i	i	nt	92
Cc1occc1C(=O)N/N=C/C=C/c1ccccc1	i	i	i	nt	?
COc1cccc(-c2nc(CS(=O)(=O)CC(=O)NCCCN3C(C)CCCC3C)c(C)o2)c1 (stereo not drawn)	i	i	i	nt	i
COc1ccc(N(CC(=O)Nc2ccc3c(c2)OCCO3)S(=O)(=O)c2c(C)nn(C)c2C)cc1	i	i	i	i	i

From PubChem BioAssay
